Results taken from PubChem BioAssay (NCI).
“And” between values parts separate entries of the source, which are not always exact repeats. Equal values may be shown once. About 79,000 compounds went through this panel and 15% of them were active in at least one assay; those are over-represented in the sample as a whole. A number with no mark means an inactive call. The source made the active and inactive calls. Cut-off read from the data, not from the text of the source: active = growth inhibition above about 70%; inactive = the rest.

Legend:
[1] = NCI Yeast Anticancer Drug Screen. Data for the rad50 strain (AID 155);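 note: 0% = growth of vehicle-only cultures of the same strain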; settings: S. cerevisiae rad50 strain growth inhibition; at 50.0 µM; active compounds read high
Method in brief: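 Compounds were tested on a yeast strain with an engineered DNA damage repair alteration; the reported value is growth inhibition normalised to vehicle treatment.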

[2] = NCI Yeast Anticancer Drug Screen. Data for the mec2-1 strain (AID 157); settings: S. cerevisiae mec2-1 strain, at 50.0 µM, active compounds read high
Method in brief: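 mec2-1 yeast strain, carrying an alteration in DNA damage repair or cell cycle control, was exposed to compounds; growth inhibition was measured relative to vehicle-treated controls.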

[3] = NCI Yeast Anticancer Drug Screen. Data for the sgs1 mgt1 strain (AID 161);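 note: 0% = growth of cultures given vehicle only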; settings: S. cerevisiae sgs1 mgt1 strain, at 50.0 µM, active compounds read high
Method in brief: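 Compounds are added to genetically altered yeast, and growth is compared with cultures given vehicle alone to give percent inhibition.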

[4] = NCI Yeast Anticancer Drug Screen. Data for the cln2 rad14 strain (AID 165);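 note: 0% = growth equal to vehicle treated cultures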; settings: S. cerevisiae cln2 rad14 strain, at 50.0 µM, active compounds read high
Method in brief: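 Yeast carrying cln2 and rad14 alterations (cell cycle control and DNA damage repair) were exposed to compounds. Growth inhibition was measured against vehicle-treated controls.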

[5] = NCI Yeast Anticancer Drug Screen. Data for the bub3 strain (AID 167); settings: S. cerevisiae bub3 mutant strain, at 50.0 µM, active compounds read high
Method in brief: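 Growth of a checkpoint-deficient yeast mutant is measured after compound exposure. Values represent inhibition relative to vehicle.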

[6] = NCI Yeast Anticancer Drug Screen. Data for the mlh1 rad18 strain (AID 175); settings: S. cerevisiae mlh1 rad18 strain growth inhibition; at 50.0 µM; active compounds read high
Method in brief: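 Growth inhibition of the yeast strain was measured after compound exposure and expressed relative to vehicle-treated controls. The strain carries defined defects in DNA damage repair.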

O=NNc1ccc(Br)cn1
growth inhibition [1]: -2.7%
growth inhibition [2]: -6.25%
growth inhibition [3]: 5.7%
growth inhibition [4]: -0.85%
growth inhibition [5]: -0.35%
growth inhibition [6]: 4.2%

Oc1ccc(C(O)C2CCCCN2)cc1O (stereo not given)
growth inhibition [1]: -10.5%
growth inhibition [2]: -20.9%
growth inhibition [3]: -0.25%
growth inhibition [4]: -17.9%
growth inhibition [5]: -16.8%
growth inhibition [6]: -0.45%

CC(C)CC(=O)[O-].CC(C)CC(=O)[O-].N.N.N.N.[Co+3].[O-][Cl+3]([O-])([O-])O.[O-][Cl+3]([O-])([O-])[O-]
growth inhibition [1]: -23.6%
growth inhibition [2]: -6.2%
growth inhibition [3]: -42.2%
growth inhibition [4]: -20.9%
growth inhibition [5]: -16.2%
growth inhibition [6]: -14.8%

CC(COC(=O)NCc1ccc(Cl)cc1Cl)OC(N)=O (stereo not given)
growth inhibition [1]: 2.6%
growth inhibition [2]: 0.35%
growth inhibition [3]: 4.25%
growth inhibition [4]: -12.8%
growth inhibition [5]: -5%
growth inhibition [6]: -8.65%

C(#Cc1ccccc1)c1ccccc1.[C-]#[O+].[C-]#[O+].[C-]#[O+].[C-]#[O+].[C-]#[O+].[C-]#[O+].[Co].[Co]
growth inhibition [1]: 42.4%
growth inhibition [2]: 28.1%
growth inhibition [3]: 42.4%
growth inhibition [4]: -3.55%
growth inhibition [5]: 5.2%
growth inhibition [6]: 53.2%

COc1cc2c(cc1OC)C13CCN4CC5=CCOC6CC(=O)N2C1C6C5CC43 (stereo not given)
growth inhibition [1]: -13% and 7.35%
growth inhibition [2]: -43.9% and -36.3%
growth inhibition [3]: -20.9%
growth inhibition [4]: 4%
growth inhibition [5]: -8.6%
growth inhibition [6]: -0.6% and -1.65%

NC1CC2CCCCC2CC1c1ccccc1 (stereo not given)
growth inhibition [1]: 14.8%
growth inhibition [2]: 19.4%
growth inhibition [3]: 18.5%
growth inhibition [4]: 11.9%
growth inhibition [5]: -5.85%
growth inhibition [6]: 18.1%

Cc1ccc(CI)cc1
growth inhibition [1]: -2.15%
growth inhibition [2]: -6.7%
growth inhibition [3]: -22.9%
growth inhibition [4]: 18.9%
growth inhibition [5]: 20.1%
growth inhibition [6]: 19.5%

CCOP(=O)(OCC)C(C#N)OC(C)(C)C (stereo not given)
growth inhibition [1]: 4.4%
growth inhibition [2]: 20.4%
growth inhibition [3]: 12.2%
growth inhibition [4]: -0.25%
growth inhibition [5]: 10.3%
growth inhibition [6]: 2.35%

[Mn+3].[O-][Cl+3]([O-])([O-])O.[O-]c1ccccc1C=NCCN1CC1.[O-]c1ccccc1C=NCCN1CC1
growth inhibition [1]: 95.5% (active)
growth inhibition [2]: 98.7% (active)
growth inhibition [3]: 93.5% (active)
growth inhibition [4]: 87.1% (active)
growth inhibition [5]: 98.8% (active)
growth inhibition [6]: 84.2% (active)

O=P1(N(CCCl)CCCl)Nc2cc3ccccc3cc2N1
growth inhibition [1]: -5.65%
growth inhibition [2]: -15.7%
growth inhibition [3]: -4.45%
growth inhibition [4]: -108%
growth inhibition [5]: -15.5%
growth inhibition [6]: -14.6%

CC(N)C(O)c1ccc(O)cc1 (stereo not given)
growth inhibition [1]: -14%
growth inhibition [2]: -12%
growth inhibition [3]: -21.1%
growth inhibition [4]: -4.95%
growth inhibition [5]: -39.2%
growth inhibition [6]: -44%

Cc1c[n+]2ccc3ccccc3c2c2ccccc12
growth inhibition [1]: -3.9%
growth inhibition [2]: -10.9%
growth inhibition [3]: -8.65%
growth inhibition [4]: -78.2%
growth inhibition [5]: -3.2%
growth inhibition [6]: -11.7%

C=C(C)CCP(=S)(OCC)OCC
growth inhibition [1]: -27.9%
growth inhibition [2]: -18.3%
growth inhibition [3]: -24.2%
growth inhibition [4]: -22.7%
growth inhibition [5]: 5.45%
growth inhibition [6]: -3.45%

O=C(NCCc1ccc([N+](=O)[O-])cc1)c1ccc(S(=O)(=O)F)cc1
growth inhibition [1]: 1.9%
growth inhibition [2]: 12.7%
growth inhibition [3]: 6.5%
growth inhibition [4]: 3%
growth inhibition [5]: 19.4%
growth inhibition [6]: 8.05%

CC(C)OP(=O)(OC(C)C)C(C(F)(F)F)C(F)(F)F
growth inhibition [1]: -3.65%
growth inhibition [2]: 9.65%
growth inhibition [3]: 19%
growth inhibition [4]: 45.9%
growth inhibition [5]: 10.6%
growth inhibition [6]: -23.1%

O=C(NCCN1CCOCC1)C1(O)N=C(c2ccccc2)c2ccsc2-n2cccc21 (stereo not given)
growth inhibition [1]: 51.3%
growth inhibition [2]: 30.3%
growth inhibition [3]: 64.2%
growth inhibition [4]: -6.05%
growth inhibition [5]: 27.6%
growth inhibition [6]: 36.5%

CCC(=O)c1ccc(C)cc1
growth inhibition [1]: -11.5%
growth inhibition [2]: 1.2%
growth inhibition [3]: -10.4%
growth inhibition [4]: -16.7%
growth inhibition [5]: 4.2%
growth inhibition [6]: -3.45%

CCOc1ccc(N)cc1
growth inhibition [1]: -4.65%
growth inhibition [2]: 10.9%
growth inhibition [3]: -6.05%
growth inhibition [4]: 5.85%
growth inhibition [5]: 0.45%
growth inhibition [6]: 8.65%

Cc1cc(O)ccc1[N+](=O)[O-]
growth inhibition [1]: 1.15%
growth inhibition [2]: -1.2%
growth inhibition [3]: 11.8%
growth inhibition [4]: 9.6%
growth inhibition [5]: 2.9%
growth inhibition [6]: 2.95%

CCC1(CC(C)O)C(=O)NC(=O)NC1=O (stereo not given)
growth inhibition [1]: 6.9%
growth inhibition [2]: -2.45%
growth inhibition [3]: -20%
growth inhibition [4]: -37.7%
growth inhibition [5]: -0.65%
growth inhibition [6]: -23.1%

CC([NH-])C(C)[NH-].CC([NH-])C(C)[NH-].CC([NH-])C(C)[NH-].[Cr+6] (stereo not given)
growth inhibition [1]: 9.9%
growth inhibition [2]: 22.8%
growth inhibition [3]: 10.7%
growth inhibition [4]: 2%
growth inhibition [5]: 1.9%
growth inhibition [6]: 8.15%

CC(=O)CC(C)=O.[In]
growth inhibition [1]: 23.8%
growth inhibition [2]: 42.6%
growth inhibition [3]: 34.5%
growth inhibition [4]: 29.4%
growth inhibition [5]: 27.6%
growth inhibition [6]: 2.65%

ClCCOCOCCCl
growth inhibition [1]: -0.5%
growth inhibition [2]: -7.1%
growth inhibition [3]: -20.1%
growth inhibition [4]: -38%
growth inhibition [5]: -6.15%
growth inhibition [6]: -7.25%

CC(C)CCC[C@@H](C)[C@H]1CC[C@H]2[C@@H]3CC=C4C[C@@H](OC(=O)Cl)CC[C@]4(C)[C@H]3CC[C@]12C
growth inhibition [1]: -24.1%
growth inhibition [2]: -24.9%
growth inhibition [3]: -14.7%
growth inhibition [4]: 1.7%
growth inhibition [5]: -2.7%
growth inhibition [6]: -13.4%

C[N+]1([O-])[C@H]2CC(OC(=O)[C@H](CO)c3ccccc3)C[C@H]1[C@H]1O[C@H]12 (stereo not given in full)
growth inhibition [1]: -9.75%
growth inhibition [2]: -3.35%
growth inhibition [3]: -14.9%
growth inhibition [4]: -26.5%
growth inhibition [5]: -34.2%
growth inhibition [6]: -10.1%

CC(C)(NC1=NCCO1)c1ccccc1
growth inhibition [1]: -4.95%
growth inhibition [2]: -16.9%
growth inhibition [3]: -7.65%
growth inhibition [4]: 5.5%
growth inhibition [5]: -13.7%
growth inhibition [6]: 62%

COC1OC2COc3ccccc3OC2C(N=C(N)N[N+](=O)[O-])C1OS (stereo not given)
growth inhibition [1]: -0.8%
growth inhibition [2]: -7.55%
growth inhibition [3]: 2.15%
growth inhibition [4]: -24.7%
growth inhibition [5]: -3.15%
growth inhibition [6]: 11.3%

CN(C)P(=O)(N(C)C)N(C)CO
growth inhibition [1]: 6.35%
growth inhibition [2]: 6.05%
growth inhibition [3]: 25.4%
growth inhibition [4]: 7.35%
growth inhibition [5]: 18.2%
growth inhibition [6]: 4.6%

CC12CCC3C(CCC4(C)CC(OC(=O)Cc5ccc(N(CCCl)CCCl)cc5)CCC34C)C1CCC2=O (stereo not given)
growth inhibition [1]: -10.4%
growth inhibition [2]: 2.85%
growth inhibition [3]: -2.3%
growth inhibition [4]: -1.4%
growth inhibition [5]: -4.8%
growth inhibition [6]: 3.65%

CS/C([S-])=N/N=C(C)C.CS/C([S-])=N/N=C(C)C.[Pt+2]
growth inhibition [1]: 9.1%
growth inhibition [2]: 1.45%
growth inhibition [3]: 0.7%
growth inhibition [4]: -41.3%
growth inhibition [5]: -0.8%
growth inhibition [6]: -9.9%

CC([NH-])C[NH-].[NH2-].[NH2-].[Pt+4] (stereo not given)
growth inhibition [1]: 17.1%
growth inhibition [2]: -5.65%
growth inhibition [3]: -10.3%
growth inhibition [4]: -6.25%
growth inhibition [5]: 5.8%
growth inhibition [6]: -12.3%

O=NNc1ccc2ccccc2n1
growth inhibition [1]: -17.1%
growth inhibition [2]: 23.5%
growth inhibition [3]: -2%
growth inhibition [4]: 14.6%
growth inhibition [5]: 3.2%
growth inhibition [6]: -6.95%

C=C1C(=O)OC2CC3(C)OC3CC/C(C)=C/C(OC(C)=O)C12 (stereo not given)
growth inhibition [1]: 27.1%
growth inhibition [2]: 37.4%
growth inhibition [3]: 29.6%
growth inhibition [4]: 21.1%
growth inhibition [5]: 45.1%
growth inhibition [6]: 38%

Nc1nc(N)c2n[nH]nc2n1
growth inhibition [1]: -18.5%
growth inhibition [2]: -6.45%
growth inhibition [3]: -22.1%
growth inhibition [4]: -105%
growth inhibition [5]: 3.55%
growth inhibition [6]: -15.3%

COC(CN1CCOCCOCCOCC1)CN1CCOCCOCCOCC1
growth inhibition [1]: -9.3%
growth inhibition [2]: -6.55%
growth inhibition [3]: -29.1%
growth inhibition [4]: 15.4%
growth inhibition [5]: 14.2%
growth inhibition [6]: -17.8%

CCCCOC(=O)C(O)CF (stereo not given)
growth inhibition [1]: -25.2%
growth inhibition [2]: -10.1%
growth inhibition [3]: -0.25%
growth inhibition [4]: 1.6%
growth inhibition [5]: 1.05%
growth inhibition [6]: -29.6%

CN(C)c1ccc2c(c1)Cc1ccccc1-2
growth inhibition [1]: 1%
growth inhibition [2]: -8.65%
growth inhibition [3]: 18.2%
growth inhibition [4]: -24.1%
growth inhibition [5]: 44%
growth inhibition [6]: -25.8%

Nc1n[nH][nH]c1=O
growth inhibition [1]: -29.5%
growth inhibition [2]: -26.1%
growth inhibition [3]: -13.9%
growth inhibition [4]: -20.4%
growth inhibition [5]: -0.7%
growth inhibition [6]: -12.1%

CCOP(=O)(OCC)c1cc2cc(O)ccc2oc1=O
growth inhibition [1]: -40%
growth inhibition [2]: -26%
growth inhibition [3]: -32.2%
growth inhibition [4]: 2.75%
growth inhibition [5]: -8.75%
growth inhibition [6]: -50.7%

O=C(O)c1cccc(P(=O)(O)O)c1
growth inhibition [1]: 14.3% and 9.3%
growth inhibition [2]: -19.3% and -12.9%
growth inhibition [3]: -5.25% and 17.4%
growth inhibition [4]: 2.35% and 28.6%
growth inhibition [5]: -4% and -10.6%
growth inhibition [6]: 2.55% and -0.35%

CCCCCCCNC(=O)CBr
growth inhibition [1]: 44%
growth inhibition [2]: 26.2%
growth inhibition [3]: 33.4%
growth inhibition [4]: 4.75%
growth inhibition [5]: 41.2%
growth inhibition [6]: 46.5%

Cc1cccc(N2C(=O)C3C(C2=O)C2(Cl)C(Cl)=C(Cl)C3(Cl)C2(Cl)Cl)c1C (stereo not given)
growth inhibition [1]: 88.2% (active)
growth inhibition [2]: 48.6%
growth inhibition [3]: 50.5%
growth inhibition [4]: 57%
growth inhibition [5]: 65.6%
growth inhibition [6]: 56%

Cc1cc(N(CCCl)CCCl)ccc1C1N(Cc2ccc(N(C)C)cc2)CCN1Cc1ccc(N(C)C)cc1
growth inhibition [1]: 13.5%
growth inhibition [2]: 1.55%
growth inhibition [3]: 16.4%
growth inhibition [4]: -3.4%
growth inhibition [5]: 1.6%
growth inhibition [6]: 18.6%

S=P(c1ccccc1)(N1CCOCC1)N1CCOCC1
growth inhibition [1]: 7.8%
growth inhibition [2]: -9.85%
growth inhibition [3]: 7.65%
growth inhibition [4]: -16.4%
growth inhibition [5]: 13.4%
growth inhibition [6]: -1.9%
